From PubChem BioAssay
The source made the active and inactive calls.

Legend:
[1] = small molecules captured by biotinylated probe aFSTL3 – biochemical, small-molecule microarray, fluorescence 635/667, stem cell growth factor project, primary screen (AID 1064); details: higher = more signal;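 also: measures binding of the biotinylated anti-FSTL3 antibody to printed compounds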
[2] = binders from COS7 lysate, DM2A8 probe, primary screen, torsin A project, cell lysate, small-molecule microarray, fluorescence 635/667 (AID 1065); details: higher = more signal, COS7 lysate expressing mutant human TOR1A
[3] = small molecules captured by biotinylated probe aFGF2 – biochemical, small-molecule microarray, fluorescence 635/667, stem cell growth factor project, primary screen (AID 1067); details: higher = more signal;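 also: measures binding of biotinylated aFGF2 protein to printed compounds on slides; z-score merges feature fluorescence and signal-to-noise across triplicate slides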
[4] = small molecules captured by biotinylated probe aFGF10 – biochemical, small-molecule microarray, fluorescence 635/667, stem cell growth factor project, primary screen (AID 1071); details: higher = more signal;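 also: score merges 667 nm spot intensity and signal to noise from triplicate slides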
[5] = target: Neurogenic locus notch homolog protein 2 (Homo sapiens) (UniProt Q04721); experiment: small molecules binding Notch2 protein – biochemical, small-molecule microarray, 635 nm fluorescence, stem cell growth factors, primary screen (AID 1073); details: higher = more signal
Neurogenic locus notch homolog protein 2 (Homo sapiens), sequence (Q04721 whole entry, looked up, canonical isoform): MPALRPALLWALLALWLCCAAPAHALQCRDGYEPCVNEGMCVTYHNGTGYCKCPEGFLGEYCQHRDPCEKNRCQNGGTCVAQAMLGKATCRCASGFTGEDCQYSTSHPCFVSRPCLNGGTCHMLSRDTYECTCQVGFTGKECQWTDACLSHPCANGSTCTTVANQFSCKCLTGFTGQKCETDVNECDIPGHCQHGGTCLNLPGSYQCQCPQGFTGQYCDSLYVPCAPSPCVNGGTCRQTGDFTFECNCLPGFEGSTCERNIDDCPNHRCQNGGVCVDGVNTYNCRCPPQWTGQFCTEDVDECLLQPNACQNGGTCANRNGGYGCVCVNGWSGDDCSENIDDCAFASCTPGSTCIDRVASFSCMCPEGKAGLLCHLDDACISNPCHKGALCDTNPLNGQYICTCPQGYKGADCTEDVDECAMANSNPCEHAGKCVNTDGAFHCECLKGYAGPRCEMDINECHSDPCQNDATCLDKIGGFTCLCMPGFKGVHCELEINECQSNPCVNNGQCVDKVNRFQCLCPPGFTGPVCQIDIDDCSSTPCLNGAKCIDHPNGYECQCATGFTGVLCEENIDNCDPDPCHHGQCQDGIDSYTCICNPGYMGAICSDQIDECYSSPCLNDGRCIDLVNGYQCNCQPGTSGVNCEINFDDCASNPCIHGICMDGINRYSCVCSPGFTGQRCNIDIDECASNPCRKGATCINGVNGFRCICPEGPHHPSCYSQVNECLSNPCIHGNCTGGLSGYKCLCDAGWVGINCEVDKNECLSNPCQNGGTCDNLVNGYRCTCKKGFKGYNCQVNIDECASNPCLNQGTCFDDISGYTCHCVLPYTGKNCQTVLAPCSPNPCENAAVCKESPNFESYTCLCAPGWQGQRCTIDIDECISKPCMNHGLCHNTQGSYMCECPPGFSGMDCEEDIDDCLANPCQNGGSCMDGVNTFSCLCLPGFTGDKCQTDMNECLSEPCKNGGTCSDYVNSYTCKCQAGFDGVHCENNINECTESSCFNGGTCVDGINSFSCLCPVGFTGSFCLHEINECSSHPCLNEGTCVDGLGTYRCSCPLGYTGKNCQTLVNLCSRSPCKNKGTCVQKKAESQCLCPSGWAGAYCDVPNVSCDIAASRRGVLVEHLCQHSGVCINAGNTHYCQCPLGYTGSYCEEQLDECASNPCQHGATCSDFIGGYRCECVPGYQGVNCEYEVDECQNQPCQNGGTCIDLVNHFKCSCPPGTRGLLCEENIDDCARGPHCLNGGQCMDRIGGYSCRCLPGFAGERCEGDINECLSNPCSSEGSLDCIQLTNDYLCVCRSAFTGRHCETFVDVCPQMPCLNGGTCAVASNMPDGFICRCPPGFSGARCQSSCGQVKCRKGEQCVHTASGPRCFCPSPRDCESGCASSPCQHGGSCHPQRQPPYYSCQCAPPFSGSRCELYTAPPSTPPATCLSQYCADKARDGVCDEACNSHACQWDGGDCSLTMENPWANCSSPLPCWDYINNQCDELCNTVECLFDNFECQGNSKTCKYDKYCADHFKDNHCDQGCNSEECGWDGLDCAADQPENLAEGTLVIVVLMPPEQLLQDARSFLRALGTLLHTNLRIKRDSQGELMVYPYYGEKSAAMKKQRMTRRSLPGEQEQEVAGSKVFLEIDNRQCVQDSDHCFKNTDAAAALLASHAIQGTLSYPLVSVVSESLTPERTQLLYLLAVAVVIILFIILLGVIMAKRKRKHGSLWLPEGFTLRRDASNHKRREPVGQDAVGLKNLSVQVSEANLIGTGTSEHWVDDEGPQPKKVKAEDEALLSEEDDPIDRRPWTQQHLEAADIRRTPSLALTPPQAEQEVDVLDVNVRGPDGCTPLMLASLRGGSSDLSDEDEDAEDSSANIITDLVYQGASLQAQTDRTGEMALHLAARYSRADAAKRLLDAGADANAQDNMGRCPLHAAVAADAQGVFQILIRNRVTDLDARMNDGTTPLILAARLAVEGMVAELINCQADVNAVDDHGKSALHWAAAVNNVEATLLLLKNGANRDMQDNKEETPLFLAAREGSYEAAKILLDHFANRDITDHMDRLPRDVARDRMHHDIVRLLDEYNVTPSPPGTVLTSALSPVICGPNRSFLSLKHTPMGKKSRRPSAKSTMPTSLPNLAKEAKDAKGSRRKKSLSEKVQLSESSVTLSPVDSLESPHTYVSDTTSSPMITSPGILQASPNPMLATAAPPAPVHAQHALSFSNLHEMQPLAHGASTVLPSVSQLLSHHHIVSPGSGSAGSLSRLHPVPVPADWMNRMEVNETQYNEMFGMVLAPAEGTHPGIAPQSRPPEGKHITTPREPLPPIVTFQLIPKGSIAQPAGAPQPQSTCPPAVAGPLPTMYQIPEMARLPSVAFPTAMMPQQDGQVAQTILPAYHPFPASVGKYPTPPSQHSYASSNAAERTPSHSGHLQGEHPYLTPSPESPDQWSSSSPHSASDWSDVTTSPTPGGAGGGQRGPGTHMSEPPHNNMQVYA

[6] = target: Pro-neuregulin-1, membrane-bound isoform (Homo sapiens) (UniProt Q02297); experiment: small molecules binding neuregulin-1 protein – biochemical, small-molecule microarray, fluorescence 635/667, psychiatric disease protein project, primary screen (AID 1075); details: NRG1 binding, 635 nm fluorescence, higher = more signal;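 also: score combines 667 nm spot fluorescence with signal to noise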
Pro-neuregulin-1, membrane-bound isoform (Homo sapiens), sequence (Q02297 whole entry, looked up, the tested form may be a part, canonical isoform): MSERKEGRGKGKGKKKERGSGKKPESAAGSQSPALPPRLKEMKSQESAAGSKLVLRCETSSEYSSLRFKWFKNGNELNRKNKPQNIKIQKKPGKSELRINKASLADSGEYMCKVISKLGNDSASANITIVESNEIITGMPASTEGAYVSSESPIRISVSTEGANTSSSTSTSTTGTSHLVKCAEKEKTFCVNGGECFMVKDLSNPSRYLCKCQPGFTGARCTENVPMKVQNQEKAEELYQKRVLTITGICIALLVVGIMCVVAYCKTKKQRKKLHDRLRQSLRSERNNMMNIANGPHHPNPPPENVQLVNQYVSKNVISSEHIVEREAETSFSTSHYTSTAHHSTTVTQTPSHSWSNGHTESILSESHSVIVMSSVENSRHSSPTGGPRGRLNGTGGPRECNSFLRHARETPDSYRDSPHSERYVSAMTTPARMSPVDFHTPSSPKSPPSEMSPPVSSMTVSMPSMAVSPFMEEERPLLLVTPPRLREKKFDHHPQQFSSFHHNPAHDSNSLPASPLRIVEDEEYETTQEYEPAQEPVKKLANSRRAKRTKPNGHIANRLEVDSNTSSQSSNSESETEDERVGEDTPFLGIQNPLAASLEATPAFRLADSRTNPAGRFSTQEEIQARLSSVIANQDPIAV

[7] = system: Neuregulin-1 EGF-like domain; experiment: small molecules binding NRG1 EGF domain – biochemical, small-molecule microarray, 635 nm fluorescence, primary screen (AID 1081); details: higher = more signal;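 also: binding of the protein to compounds printed on small-molecule microarray slides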
[8] = FRG1 expression reporter modulators in myotubes – cell-based, C2C12 myotubes, firefly/Renilla luciferase, luminescence, FRG1 inhibition for FSHD, primary screen (AID 1084); details: FRG1 promoter luciferase, higher = more signal, called active from +8 up or from −8 down
[9] = small molecules captured by biotinylated probe aFST – biochemical, small-molecule microarray, fluorescence 635/667, stem cell growth factor project, primary screen (AID 1086); details: higher = more signal;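 also: score merges 667 nm fluorescence with signal-to-noise of each printed compound spot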
[10] = binders of probe aHhip on microarray, primary screen, stem cell growth factor project, biochemical, small-molecule microarray, fluorescence 635/667 (AID 1087); details: higher = more signal;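 also: score merges spot fluorescence at 667nm with spot signal to noise ratio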
[11] = system: PRMT1 (protein arginine N-methyltransferase 1); experiment: small molecules binding arginine methyltransferase PRMT1 – biochemical, small-molecule microarray, 635 nm fluorescence, primary screen (AID 1088); details: higher = more signal;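 also: binding of Prmt1 protein to compounds spotted on small-molecule microarray slides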
[12] = growth effects on S. cerevisiae YJM789 – YJM789 clinical isolate, OD600, 24 h, basal, primary screen (AID 1089); details: higher = more signal, called active from +8 up or from −8 down;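 also: growth of clinical yeast isolate S. cerevisiae YJM 789 seeded 1000 cells per well; test concentration not given here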
[13] = S. pombe growth modifiers, basal conditions – strain 972, OD600, 24 h, no modulator, primary screen (AID 1090);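 also: basal condition with compound alone and no growth modifier present; test concentration not given here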; details: S. pombe 972 growth, higher = more signal, called active from +8 up or from −8 down
[14] = budding yeast growth modifiers under rapamycin – strain BY4716, OD600, 96 h, primary screen (AID 1091); also: test concentration not given here; details: S. cerevisiae BY4716 + rapamycin, higher = more signal, called active from +8 up or from −8 down
[15] = target: Torsin-1A-interacting protein 2 (Homo sapiens) (UniProt Q8NFQ8); experiment: small molecules binding lysate-expressed LULL1 – cell lysate, human LULL1 lysate, 635/667 nm fluorescence, primary screen (AID 1092); details: small-molecule microarray, hLULL1 lysate binding, 635 nm fluorescence; higher = more signal;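 also: probe is lysate of COS7 cells overexpressing human LULL1; score merges per-feature 667 nm fluorescence with signal-to-noise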
Torsin-1A-interacting protein 2 (Homo sapiens), sequence (Q8NFQ8 whole entry, looked up): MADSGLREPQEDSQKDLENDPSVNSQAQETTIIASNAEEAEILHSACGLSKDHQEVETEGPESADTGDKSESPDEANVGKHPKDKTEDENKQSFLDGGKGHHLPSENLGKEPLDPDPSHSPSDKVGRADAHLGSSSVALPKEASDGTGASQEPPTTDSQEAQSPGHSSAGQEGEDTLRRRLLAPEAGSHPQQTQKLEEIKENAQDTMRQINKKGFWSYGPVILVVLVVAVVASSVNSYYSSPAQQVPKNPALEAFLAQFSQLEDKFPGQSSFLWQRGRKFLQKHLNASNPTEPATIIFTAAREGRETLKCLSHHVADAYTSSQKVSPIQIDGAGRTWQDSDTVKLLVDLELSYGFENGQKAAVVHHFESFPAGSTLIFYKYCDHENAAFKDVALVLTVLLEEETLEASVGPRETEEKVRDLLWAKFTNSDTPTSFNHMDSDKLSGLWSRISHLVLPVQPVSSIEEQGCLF

[16] = optical density change of DRC41 E. coli – strain DRC41, OD650, 24 h, E. coli filamentation project, primary screen (AID 1093);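 also: MC1000 strain lacking acrAB efflux and sulA so SOS filamentation is blocked; test concentration not given here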; details: E. coli DRC41 growth, higher = more signal, called active from +8 up or from −8 down
[17] = probe aLefty2 binding to arrayed compounds – biochemical, biotinylated probe, 635/667 nm fluorescence, primary screen (AID 1094); details: small-molecule microarray, higher = more signal;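 also: score merges spot fluorescence near 667 nm with spot signal-to-noise ratio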
[18] = system: Noggin (protein binding on small-molecule microarray); experiment: small molecules binding Noggin protein – biochemical, 635/667 nm fluorescence, primary screen (AID 1095); details: 635 nm fluorescence, higher = more signal;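 also: score merges 667 nm feature fluorescence with signal to noise over triplicate slides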
[19] = target: Neurogenic locus notch homolog protein 3 (Homo sapiens) (UniProt Q9UM47); experiment: small molecules binding NOTCH3 protein – biochemical, 635/667 nm fluorescence, primary screen (AID 1096); details: small-molecule microarray, 635 nm fluorescence, higher = more signal
[20] = probe aEGFR binding to arrayed compounds – biochemical, biotinylated probe, 635/667 nm fluorescence, primary screen (AID 1097); details: small-molecule microarray, higher = more signal;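 also: probe is a biotinylated anti-EGFR antibody binding compounds printed on slides; score combines fluorescence near 667 nm and signal to noise of each spot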

Compound	composite z-score [1]	composite z-score [2]	composite z-score [3]	composite z-score [4]	composite z-score [5]	composite z-score [6]	composite z-score [7]	z-score [8]	composite z-score [9]	composite z-score [10]	composite z-score [11]	z-score [12]	z-score [13]	z-score [14]	composite z-score [15]	z-score [16]	composite z-score [17]	composite z-score [18]	composite z-score [19]	composite z-score [20]
CC(C)(C)N1CC=CC23O[C@@H]4/C=C\CCCOC(=O)C4[C@H]2C(=O)N(CCCO)[C@@H]3C1=O (stereo not given in full)	0.164	-0.496	-0.203	-0.147	-0.864	1.07	1.1	0.502 (inactive)	-0.582	-0.286	0.477	-1.01 (inactive)	0.0214 (inactive)	-0.766 (inactive)	1.11	-0.282 (inactive)	-0.279	-0.877	0.0017	-0.129
CC(C)N1C(=O)c2ccccc2[C@@H](C(=O)NCC(F)(F)F)[C@@H]1c1ccc(CO)cc1	0.277	-1.16	-0.133	-0.0347	-1.07	0.156	1.21	0.0294 (inactive)	-0.0934	-0.169	-0.57	0.125 (inactive)	-0.637 (inactive)	0.0898 (inactive)	0.952	-0.199 (inactive)	-0.117	0.157	-0.59	-0.123
CC1CC/C=C\[C@H]2OC34C=CCN(Cn5nnc6ccccc65)C(=O)[C@H]3N(CCCCCCO)C(=O)[C@@H]4C2C(=O)O1 (stereo not given in full)	0.372	-1.11	-0.176	-0.539	-0.964	2.14	1.59	-0.863 (inactive)	-0.541	-0.169	-0.526	0.28 (inactive)	-0.0728 (inactive)	0.105 (inactive)	2.9	0.167 (inactive)	-0.205	-1.09	-0.368	-0.33
COC(=O)[C@@]1(Cc2ccc(F)cc2)[C@H]2c3cc(C(=O)N4CCCC4)n(Cc4cc(F)cc5c4OCOC5)c3C[C@H]2CN1C(=O)c1ccccc1	0.653	-0.622	0.13	0.816	1.75	1.69	0.102	0.869 (inactive)	1.56	0.0759	0.272	0.494 (inactive)	1.57 (inactive)	3.33 (inactive)	0.423	-0.0269 (inactive)	0.299	0.739	1.12	0.36
COc1ccc([Si](C)(C)[C@@H]2[C@@H](CC(=O)N3Cc4ccccc4C[C@H]3CO)O[C@]3(C(=O)N(Cc4cccc(N5CCOC5=O)c4)c4ccccc43)[C@H]2C)cc1	-0.38	0.671	-0.0264	0.147	0.331	0.309	0.876	-1.64 (inactive)	0.0495	-0.0618	1.56	-1.45 (inactive)	0.837 (inactive)	1.77 (inactive)	1.15	0.742 (inactive)	-0.121	1.42	1.12	-0.0972
C=C(CCCC)/C(=C/C[C@H](OC(=O)c1ccncc1)c1cccc(OCCO)c1)c1cnc2ccccc2c1	-0.279	0.824	0.0437	0.595	0.974	1.56	1.04	0.996 (inactive)	0.346	-0.0491	1.53	-0.664 (inactive)	-0.968 (inactive)	8.23 (active)	2.52	-0.268 (inactive)	-0.121	0.869	1.13	-0.065
CC(C)C[C@H]1NC(=O)C([C@@H](C)OCc2ccccc2)NC(=O)[C@@]23C(=O)N[C@@H](Cc4ccccc4)C2[C@H](C)[C@@]2(C)O[C@H]2C3/C=C/C/C=C\CNC1=O (stereo not given in full)	-0.61	0.583	-0.0712	0.775	0.831	1.21	1.06	2.71 (inactive)	0.517	3.36	1.55	-0.099 (inactive)	-1.21 (inactive)	0.206 (inactive)	2.01	-0.281 (inactive)	0.039	0.697	1.1	0.138
COc1ccc([Si](C)(C)[C@H]2[C@H](CC(=O)N3Cc4ccccc4C[C@H]3CO)O[C@@]3(C(=O)N(C)c4c(Br)cc(C)cc43)[C@@H]2C)cc1	-0.0669	0.403	-0.119	0.333	0.363	1.05	1.11	-4.4 (inactive)	0.334	-0.132	1.54	0.344 (inactive)	0.788 (inactive)	5.53 (inactive)	0.986	-0.498 (inactive)	-0.0631	1.42	1.09	-0.0828
NCCCCCCNC(=O)[C@@H]1C[C@@H]2C(=O)N3CCC[C@H]3C(=O)N2[C@@H]1c1cccc(OCCO)c1	1.14	0.957	-0.0347	0.361	0.0828	1.58	1.36	1.52 (inactive)	0.492	0.249	1.06	-1.18 (inactive)	-0.822 (inactive)	-0.651 (inactive)	1.74	0.974 (inactive)	0.0686	1.1	0.73	0.0713
Cc1ccc(F)cc1S(=O)(=O)N[C@H]1CCN(Cc2ccc(OC(C)C)cc2)C1	-0.347	0.325	-0.201	-0.0293	-0.563	-0.0273	0.629	-1.84 (inactive)	0.101	-0.132	1.48	-1.09 (inactive)	-13.1 (active)	-1.03 (inactive)	1.17	-2.66 (inactive)	-0.218	1.41	0.0527	-0.18
